Data reported in PubChem BioAssay (Tox21).
Records with an inconclusive call do not appear. Unmarked numbers belong to inactive results. The source made the active and inactive calls. The call rests on the fitted dose curve.
On the % scale 0 is the no-effect control and ±100 the full control effect.

Experiment: cAMP Responsive Elements (CRE) small molecule agonists, cell-based qHTS assay (AID 1963590)
Conditions: CRE-bla HEK293T, beta-lactamase FRET ratio, 3 h; series mostly up to 92.4 µM; activation: at the top concentration
Source text: U.S. Tox21 Program National Center for Advancing Translational Sciences [NCATS] Division of Preclinical Innovation [DPI] U.S. Environmental Protection Agency [EPA] National Institutes of Environmental Health Sciences [NIEHS] National Toxicology Program [NTP] U.S. Food and Drug Administration [FDA] Tox21 Assay Overview: CREB (cyclic-AMP Responsive Element Binding Protein) is a cellular transcription factor. It binds to certain DNA sequences called cAMP Responsive Elements (CRE) and regulates the transcription of the genes. […] This cell line can be used to find agonists/antagonists of the cyclic AMP signaling pathway. The activation of the report gene under culture conditions can be detected by fluorescence intensity. This cell line has been used to screen the Tox21 10K compound library to identify agonists that induce oxidative stress.
Tox21 Assay Protocol Summary: CRE-bla Hek 293T cells were suspended in assay medium (DMEM containing 10% dialyzed FBS, 0.1 mM NEAA, 1 mM sodium pyruvate and 25 mM HEPES) and dispensed at 2,000 cells/5 uL /well into 1536-well black wall/clear bottom plates using a Multidrop Combi (ThermoFisher Scientific, Waltham, MA) dispenser. After the assay plates were incubated at 37 C/5% CO2 for 18 hrs, 23 nL of compounds dissolved in DMSO, positive controls or DMSO only was transferred to the assay plate by a pintool workstation (Kalypsys, San Diego, CA). After the plates were incubated at 37 C/5% CO2 for 3 hrs, 1 uL of LiveBLAzer B/G FRET substrate (Invitrogen, Carlsbad, CA) was added to each well using Bioraptr Flying Reagent Dispenser (FRD, Aurora Discovery, San Diego, CA). The plates were incubated at room temperature for 2 h.
With `O=c1[nH]cnc2c1ncn2[C@@H]1O[C@H](CO)[C@@H](O)[C@H]1O` the “activation” value was 0.0276% [at 42.5 µM].
For `CC(C=O)c1ccccc1` (stereo not given), the “activation” value was -0.141%.
For `CO[Si](CCCCl)(OC)OC`, the “activation” value was -0.413%.
In the case of `O=C1NC(=O)[C@@]2(CCOc3ccc(F)cc32)N1`, the “activation” value is reported as 0.277% [at 42.5 µM].
With `OCC1CC2CC1C1CCC(CO)C21` (stereo not given) the “activation” value was -1.32%.
With `Cc1cc(C)c(S(=O)(=O)O)cc1N=Nc1cc(S(=O)(=O)O)c2ccccc2c1O` the “activation” value was -0.567%.
For `CC(C)CCOC(=O)c1ccccc1`, the “activation” value was 0.145%.
With `O=Nc1ccc(NO)cc1` the “activation” value was -6.31%.
With `CC(=O)c1ccc(O)c(C(N)=O)c1` the “activation” value was -1.14% [at 42.5 µM].
With `C=CCOCC(CC)(CO)COCC=C` the “activation” value was 0.281%.
With `NCc1ccc(S(N)(=O)=O)cc1` the “activation” value was -0.202% [at 42.5 µM].
For `Nc1nnnn1-c1ccccc1`, the “activation” value was -0.192% [at 42.5 µM].
With `CN(C)CCCN(C)CCCN(C)C` the “activation” value was 0.898%.
In the case of `FC(F)(F)/C(=N\OCC1OCCO1)c1ccc(Cl)cc1`, the “activation” value is reported as 9.53%.
For `CCOc1ccc2c(c1)C(C)=CC(C)(C)N2`, the “activation” value was 8.49%.
In the case of `COc1ccc(N=[N+]([O-])c2ccc(OC)cc2)cc1`, the “activation” value is reported as 0.617%.
For `O=P(OC(CCl)CCl)(OC(CCl)CCl)OC(CCl)CCl`, the Potency was “inactive”.
For `CC(O)Cn1cnc2c1c(=O)n(C)c(=O)n2C` (stereo not given), the “activation” value was -1.29% [at 42.5 µM].
With `Oc1ccc2c(c1)OC[C@@H](N1CCC(O)(c3ccc(F)cc3)CC1)[C@H]2O` the “activation” value was 0.308% [at 42.5 µM].
In the case of `O=c1[nH]cnc2[nH]ncc12`, the Potency is reported as “inactive”.
With `CCC(C(=O)NC(N)=O)c1ccccc1` (stereo not given) the “activation” value was 0.767%.
For `COc1cc(/C=C/C(=O)O[C@H]2CC[C@]34C[C@]35CC[C@]3(C)[C@@H]([C@H](C)CCC=C(C)C)CC[C@@]3(C)[C@@H]5CC[C@H]4C2(C)C)ccc1O`, the “activation” value was 0.546% [at 42.5 µM].
For `O=C(Cl)c1ccc(C(=O)Cl)cc1`, the Potency was “inactive”.
For `CCCCNc1ccccc1`, the “activation” value was 0.318%.
For `c1ccc2cnccc2c1`, the “activation” value was -1.09%.
For `Cc1cnccn1`, the “activation” value was 0.579%.
In the case of `CCCCOCCOCCOCCCC`, the “activation” value is reported as -0.402%.
With `CC(=O)OC1CC(C)OC(C)O1` (stereo not given) the Potency was “inactive”.
In the case of `CCCCCCCC(=O)OCCCCCC`, the “activation” value is reported as 0.0208%.
In the case of `COc1cccc(OC)c1C(=O)O`, the “activation” value is reported as 0.207%.
With `CC(C)(C)c1ccc(C(=O)CCCCl)cc1` the “activation” value was 4.48% [at 42.5 µM].
For `CC(=O)/C=C/c1ccco1`, the “activation” value was -0.0818%.
In the case of `C=CCS(=O)(=O)O`, the “activation” value is reported as -0.323%.
With `CC(C)N=C=NC(C)C` the “activation” value was 0.313%.
With `CCCCOC(=O)C(=O)OCCCC` the “activation” value was 0.428%.
In the case of `C=CC(C)(O)CC/C=C(/C)CCC=C(C)C` (stereo not given), the “activation” value is reported as 0.778%.
In the case of `COc1ccc2cc(C=O)ccc2c1`, the “activation” value is reported as 3.14% [at 42.5 µM].
With `c1ccc(CCCc2ccncc2)cc1` the “activation” value was 10.4%.
In the case of `O=S(=O)(O)c1cccc(S(=O)(=O)O)c1`, the “activation” value is reported as -1.37%.
In the case of `COc1cc(C=O)ccc1OC(=O)C(C)C`, the “activation” value is reported as 1.06%.
